Test results taken from the supplement of paper PMC13380429.

Each compound was assayed on Vero E6 infected with SARS-CoV-2 (assay: morphology score (similarity to uninfected cells); higher = more like uninfected cells). Settings: 24 h.
For N[C@H]1C(O)O[C@H](CO)[C@@H](O)[C@@H]1O (mixture of isomers) [glucosamine] (10 µM), the morphology score was -0.0432. With COc1ccc(-c2coc3cc(O)cc(O)c3c2=O)cc1 [4-methylgenistein] (10 µM) the morphology score was 0.139. O=C(NC1CCC1)c1ccc(C#Cc2cccc(F)c2)nc1 (10 µM) was tested, and the morphology score was 0.0178. Work on CN(C)[C@@H](CCOc1cccc2ccccc12)c1ccccc1 [dapoxetine] (10 µM) yielded a morphology score of 0.467. C[C@@H]1C[C@H]2[C@@H]3C[C@H](F)C4=CC(=O)C=C[C@]4(C)[C@@]3(F)[C@@H](O)C[C@]2(C)[C@@]1(O)C(=O)COC(=O)C(C)(C)C [flumethasone-pivalate] (10 µM) was tested, and the morphology score was 0.324. In the case of CCn1nc(C2CCN(C(=O)CCO)CC2)nc1-c1cnc(N)c(-c2nnc(C(C)(C)C)o2)n1 (0.833333 µM), the morphology score was 0.199. Compound OC[C@H]1O[C@@H](c2ccc(F)c(Cc3cc4ccccc4s3)c2)[C@H](O)[C@@H](O)[C@@H]1O [ipragliflozin-L-proline] (10 µM) has a morphology score of 0.0125. For CCn1c2ccccc2c2cc(CNC)ccc21 (10 µM), the morphology score was 0.514. For O=C(NO)c1ccc(O)c(O)c1 [didox] (10 µM), the morphology score was 0.0981. In the case of C[n+]1c2cc(N)ccc2cc2ccc(N)cc21.Nc1ccc2cc3ccc(N)cc3nc2c1 [acriflavine] (0.833333 µM), the morphology score was 0.32. In the case of CN1[C@@H]2CC[C@H]1C[C@@H](OC(=O)N1Cc3ccccc3NC1=O)C2 (10 µM), the morphology score was 0.0635. In the case of CCc1nn(CCO)c(CC)c1Oc1cc(C#N)cc(C#N)c1 [lersivirine] (10 µM), the morphology score was 0.162. Work on C=C1C[C@]23C[C@@]1(O)CC[C@H]2[C@@]12C=C[C@H](O)[C@@](C)(C(=O)O1)[C@H]2[C@@H]3C(=O)O (10 µM) yielded a morphology score of -0.0765. Compound Cc1nnc2n1-c1sc(CCC(=O)N3CCOCC3)cc1C(c1ccccc1Cl)=NC2 [apafant] (10 µM) has a morphology score of -0.0825. For CC1=C(CC(=O)O)c2cc(F)ccc2/C1=C\c1ccc(S(C)(=O)=O)cc1 [exisulind] (10 µM), the morphology score was 0.0955. With CC(C)C[C@H](NC(=O)[C@@H](Cc1c[nH]c2ccccc12)NC(=O)[C@H](Cc1ccc(O)cc1)NC(=O)[C@H](CO)NC(=O)[C@H](Cc1c[nH]c2ccccc12)NC(=O)[C@H](Cc1c[nH]cn1)NC(=O)[C@@H]1CCC(=O)N1)C(=O)N[C@@H](CCCNC(=N)N)C(=O)N1CCC[C@H]1C(=O)NCC(N)=O [triptorelin] (10 µM) the morphology score was -0.0195. In the case of OCc1cncc(F)c1 [5-fluoro-3-pyridyl-methanol] (10 µM), the morphology score was 0.135. In the case of CN1C(=O)CCS(=O)(=O)C1c1ccc(Cl)cc1 (stereo unspecified) [chlormezanone] (10 µM), the morphology score was -0.0968. In the case of c1cc(-c2cnn3cc(-c4ccc(OCCN5CCCCC5)cc4)cnc23)ccn1 [dorsomorphin] (0.833333 µM), the morphology score was 0.321. With N[C@@H](Cc1ccc(O)cc1)C(=O)NCC(=O)NCC(=O)O (10 µM) the morphology score was -0.0946. With CNC(=O)c1c(I)c(C(=O)NCC(=O)Nc2c(I)c(C(=O)O)c(I)c(C(=O)NCCO)c2I)c(I)c(N(C)C(C)=O)c1I [ioxaglic-acid] (10 µM) the morphology score was 0.0564. C[C@H](Nc1cc2c(-c3ccc4c(c3)OCO4)noc2cn1)c1ccccc1 (10 µM) showed a morphology score of 0.191. With C[C@H](NC(=O)Cc1cc(F)cc(F)c1)C(=O)N[C@@H]1C(=O)N(C)c2ccccc2-c2ccccc21 (10 µM) the morphology score was 0.18. With Cc1ncc(OC[C@@]2(c3cccc(F)c3)C[C@H]2C(=O)Nc2ccc(F)cn2)c(C)n1 [lemborexant] (10 µM) the morphology score was 0.0108. Work on Cc1ccc(/C(=C\CN2CCCC2)c2cccc(/C=C/C(=O)O)n2)cc1 [acrivastine] (10 µM) yielded a morphology score of -0.036. For CCC[C@H](Nc1nc(-c2ccc(NC(=O)NCC)c(OC)c2)ncc1C)c1cccnc1 (10 µM), the morphology score was -0.29. Work on CC(C)(C)/[N+]([O-])=C/c1ccc(S(=O)(=O)O)cc1S(=O)(=O)O (10 µM) yielded a morphology score of 0.00191. With CCC(CC)Nc1nc(C)c(-c2ccc(OC(F)(F)F)cc2OC)nc1OC (10 µM) the morphology score was 0.2. CC(C)(C)c1cc(C(C)(C)C)c2c(c1)C(O)(C(F)(F)F)C(=O)O2 (racemic) (10 µM) was tested, and the morphology score was 0.239. Work on c1cc(-c2sc(-c3ccncc3)c(-c3ccncc3)c2-c2ccncc2)ccn1 (10 µM) yielded a morphology score of 0.0438. Work on CCCCCNCC(N)=O [milacemide] (10 µM) yielded a morphology score of 0.0276.
